Results reported in PubChem BioAssay (Tox21).
Where “and” joins values, the source holds several entries; their conditions need not be identical. Identical values can stand only once. Inconclusive results are not listed. A call without a number means that no potency is given here. The source holds several records for some structures; these can differ, active in one and inactive in another. Calls of active or inactive are those of the source. Unless noted, calls come from the whole dose curve.

How the values were obtained:
[1] = Nuclear factor erythroid 2-related factor 2/antioxidant responsive element (Nrf2/ARE) small molecule agonists: qHTS cell viability counter screen in human keratinocytes (AID 1919968; active = well fitted curve in the direction sought with a large enough effect in the repeat runs; an effect the other way counts as inactive or inconclusive; note: nearly all actives have a fitted effect of over 55% in size)
Outline: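 CellTiter-Fluor fluorescence, read 1 h after reagent, gave viability in the same wells as the ARE-luciferase assay. KeratinoSens cells (1,500/well) had 23 h compound exposure at 37 C/5% CO2 following 5 h plating.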

[2] = Nuclear factor erythroid 2-related factor 2/antioxidant responsive element (Nrf2/ARE) small molecule agonists: luciferase reporter gene qHTS assay in human keratinocytes (AID 1919969); note: nearly all actives have a fitted effect of over 35% in size; note: potency is the fitted concentration of half-maximal effect
[3] = molecular target: Gonadotropin-releasing hormone receptor (Homo sapiens) (UniProt P30968); assay: Human gonadotropin-releasing hormone receptor (GnRHR) small molecule agonists, calcium flux assay in GnRHR-HEK293 cells (AID 1920063); note: nearly all actives have a fitted effect of over 35% in size
Chain of Gonadotropin-releasing hormone receptor (Homo sapiens) (P30968 whole entry, looked up): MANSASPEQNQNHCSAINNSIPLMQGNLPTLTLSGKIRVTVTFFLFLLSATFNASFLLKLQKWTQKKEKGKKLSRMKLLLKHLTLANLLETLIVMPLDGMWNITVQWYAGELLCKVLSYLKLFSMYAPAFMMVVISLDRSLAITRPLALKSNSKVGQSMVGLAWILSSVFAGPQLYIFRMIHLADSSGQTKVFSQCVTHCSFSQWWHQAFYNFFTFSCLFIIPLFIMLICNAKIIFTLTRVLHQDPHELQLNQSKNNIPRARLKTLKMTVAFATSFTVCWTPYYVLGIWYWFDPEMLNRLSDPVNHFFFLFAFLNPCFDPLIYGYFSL
Outline: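 Agonist mode: compounds at 15 concentrations, in triplicate, went onto calcium dye-loaded GnRHR-HEK293 cells. Intracellular calcium was then followed as 480/540 nm fluorescence at 1 s intervals over 3 min.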

[4] = molecular target: KiSS-1 receptor (Homo sapiens) (UniProt Q969F8); assay: Human kisspeptin (KISS1R) small molecule agonists, calcium flux assay in KISS1R-HEK293 cells (AID 1920064; active = well fitted curve in the direction sought with a large enough effect in the repeat runs; an effect the other way counts as inactive or inconclusive)
Chain of KiSS-1 receptor (Homo sapiens) (Q969F8 whole entry, looked up): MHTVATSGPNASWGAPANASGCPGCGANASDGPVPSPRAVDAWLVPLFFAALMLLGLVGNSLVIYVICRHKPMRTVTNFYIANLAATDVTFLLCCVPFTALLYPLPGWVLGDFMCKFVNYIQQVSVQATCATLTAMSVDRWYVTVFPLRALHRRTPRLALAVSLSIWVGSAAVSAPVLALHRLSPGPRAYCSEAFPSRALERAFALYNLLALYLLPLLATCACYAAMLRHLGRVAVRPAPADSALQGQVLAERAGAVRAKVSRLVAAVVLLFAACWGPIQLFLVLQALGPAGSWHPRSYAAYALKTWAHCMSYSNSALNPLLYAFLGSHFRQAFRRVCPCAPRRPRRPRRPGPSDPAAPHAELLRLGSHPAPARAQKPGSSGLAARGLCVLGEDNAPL
Outline: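 Agonist mode: intracellular calcium rise tracked at 1 s intervals over 3 min (480/540 nm) immediately after compound addition to dye-loaded KISS1R-HEK293 stable cells. Each compound tested at 15 concentrations in triplicate.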

[5] = G protein-coupled receptor (GPCR) small molecule agonists, calcium flux assay: HEK293 wild type cell line counter screen (AID 1920065)
Outline: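 Calcium flux counter screen: compound added in agonist mode at 15 concentrations in triplicate to dye-loaded parental HEK293 cells. Fluorescence (480/540) read kinetically for 3 min; ATP served as positive control.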

[6] = p53 small molecule agonists, cell-based qHTS assay with human liver microsomes (AID 1963577);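 note: p53 response element beta-lactamase reporter cells with liver microsomes plus NADPH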
Outline: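 In this qHTS, p53 response-element beta-lactamase cells receive test compound together with a microsome/NADPH activating system (0.5 mg/mL final each) and are incubated 16 h at 37 C before LiveBLAzer fluorescence detection.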

[7] = p53 small molecule agonists, cell-based qHTS assay with rat liver microsomes (AID 1963578)
Outline: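 Agonist mode in p53RE-bla reporter cells, with compounds co-incubated 16 h at 37 C alongside 0.5 mg/mL rat liver microsomes and 0.5 mg/mL NADPH (final), followed by a 2 h LiveBLAzer detection step.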

[8] = p53 small molecule agonists, cell-based qHTS assay with human liver microsomes: qHTS cell viability counter screen (AID 1963579); note: nearly all actives have a fitted effect of over 45% in size
Outline: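 Metabolically activated exposure: compounds, human liver microsomes and NADPH (0.5 mg/mL final apiece) were added to p53RE-bla cells seeded 5 h earlier, left 16 h at 37 C, and then assessed for viability by CellTiter-Glo luminescence.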

[9] = p53 small molecule agonists, cell-based qHTS assay with rat liver microsomes: qHTS cell viability counter screen (AID 1963580); note: nearly all actives have a fitted effect of over 45% in size
Outline: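 Luminescent ATP readout (CellTiter-Glo, 30 min at room temperature) reports viability of p53RE-bla HCT-116 cells after 16 h at 37 C with test compounds under metabolic activation by rat liver microsomes and NADPH at 0.5 mg/mL final each.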

[10] = p53 small molecule agonists, cell-based qHTS assay: qHTS cell viability counter screen (AID 1963581); note: nearly all actives have a fitted effect of over 45% in size
Outline: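 Counter screen read by CellTiter-Glo luminescence (ATP content, 30 min at room temperature), run in the same wells as the beta-lactamase reporter read. HCT-116 p53RE-bla cells saw compounds for 16 h at 37 C.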

[11] = p53 small molecule agonists, cell-based qHTS assay (AID 1963582; active = well fitted activation curve with a large enough effect in the signal ratio in the repeat runs, not every such curve was filed as active; the % refers to the signal ratio)
Outline: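 Read-out is beta-lactamase FRET fluorescence after 2 h at room temperature with LiveBLAzer B/G substrate. p53 response element-bla cells were treated 16 h at 37 C with compounds in DMSO, added 5 h after seeding.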

[12] = molecular target: 5-hydroxytryptamine receptor 2A (Homo sapiens) (UniProt P28223); assay: 5-hydroxytryptamine receptor 2A (HTR2A) small molecule agonists, cell-based qHTS assay (AID 1963587); note: nearly all actives have a fitted effect of over 30% in size
Chain of 5-hydroxytryptamine receptor 2A (Homo sapiens) (P28223 whole entry, looked up): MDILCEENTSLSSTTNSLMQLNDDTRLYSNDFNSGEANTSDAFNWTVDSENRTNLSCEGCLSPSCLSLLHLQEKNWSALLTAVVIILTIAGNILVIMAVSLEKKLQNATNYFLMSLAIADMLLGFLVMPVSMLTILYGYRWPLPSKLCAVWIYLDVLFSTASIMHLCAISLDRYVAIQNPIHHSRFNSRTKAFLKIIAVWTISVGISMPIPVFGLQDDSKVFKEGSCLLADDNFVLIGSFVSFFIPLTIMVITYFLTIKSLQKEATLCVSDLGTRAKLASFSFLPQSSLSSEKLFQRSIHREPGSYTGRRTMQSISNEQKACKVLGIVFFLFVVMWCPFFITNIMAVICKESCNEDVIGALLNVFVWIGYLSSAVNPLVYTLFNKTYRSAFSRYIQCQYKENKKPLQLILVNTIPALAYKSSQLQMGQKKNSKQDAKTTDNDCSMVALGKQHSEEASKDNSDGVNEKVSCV
Outline: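 HTR2A-CHO cells, plated 18 h at 37 C/5% CO2, dye-loaded 1 h at 37 C; compounds in DMSO added by pin tool (agonist mode). Intracellular calcium flux read as kinetic fluorescence on FDSS over 2 min at 1 s intervals.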

[13] = molecular target: Muscarinic acetylcholine receptor M1 (Homo sapiens) (UniProt P11229); assay: Cholinergic receptor muscarinic 1 (CHRM1) small molecule antagonists, cell-based qHTS assay (AID 1963588); note: nearly all actives have a fitted effect of over 40% in size
Chain of Muscarinic acetylcholine receptor M1 (Homo sapiens) (P11229 whole entry, looked up): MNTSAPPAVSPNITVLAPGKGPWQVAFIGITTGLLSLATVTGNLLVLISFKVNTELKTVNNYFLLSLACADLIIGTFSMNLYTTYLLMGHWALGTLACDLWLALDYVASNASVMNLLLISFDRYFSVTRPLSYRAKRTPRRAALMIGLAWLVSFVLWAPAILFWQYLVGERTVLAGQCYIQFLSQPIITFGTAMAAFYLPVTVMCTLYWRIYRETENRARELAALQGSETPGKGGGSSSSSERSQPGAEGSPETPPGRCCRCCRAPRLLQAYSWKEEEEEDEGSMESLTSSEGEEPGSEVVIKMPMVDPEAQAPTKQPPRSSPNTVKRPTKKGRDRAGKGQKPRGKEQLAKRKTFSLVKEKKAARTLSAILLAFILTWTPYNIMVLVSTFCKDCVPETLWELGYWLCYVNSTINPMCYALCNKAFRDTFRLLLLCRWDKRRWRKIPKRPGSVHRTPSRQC
Outline: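 Compounds were tested at 15 concentrations in three independent runs. Dye-loaded CHRM1-CHO cells were exposed 5 min at room temperature before stimulation by acetylcholine added at 50nM. Intracellular calcium was read kinetically on FDSS for 3 min.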

[14] = molecular target: Muscarinic acetylcholine receptor M1 (Homo sapiens) (UniProt P11229); assay: Cholinergic receptor muscarinic 1 (CHRM1) small molecule agonists, cell-based qHTS assay (AID 1963589); note: nearly all actives have a fitted effect of over 35% in size
Outline: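 Agonist-mode calcium-flux screen: compounds at 15 concentrations, three independent runs, were pin-transferred onto dye-loaded human CHRM1-CHO cells. Fluorescence was then recorded kinetically every second over minutes.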

[15] = cAMP Responsive Elements (CRE) small molecule agonists, cell-based qHTS assay (AID 1963590)
Outline: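 Agonist mode: compound added to CRE-bla HEK 293T cells (2,000/well, 18 h after plating) for 3 h at 37 C/5% CO2. Reporter activity detected via FRET beta-lactamase substrate, 2 h room-temperature loading.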

[16] = cAMP Responsive Elements (CRE) small molecule antagonists, cell-based qHTS assay (AID 1963591; active = well fitted inhibition curve with a large enough effect in the signal ratio in the repeat runs, not every such curve was filed as active; the % refers to the signal ratio)
Outline: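 Antagonist mode: compounds are added alongside the adenylyl cyclase activator NKH477 (0.25 uM final) to CRE-bla HEK293T cells for 3 h. LiveBLAzer FRET substrate, 2 h at room temperature, reports bla expression.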

[17] = molecular target: Beta-2 adrenergic receptor (Homo sapiens) (UniProt P07550); assay: Adrenergic beta2 receptor (ADRB2) small molecule antagonists, cell-based qHTS assay (AID 1963592); note: series mostly up to about 92 µM; nearly all actives have a fitted effect of over 50% in size
Chain of Beta-2 adrenergic receptor (Homo sapiens) (P07550 whole entry, looked up): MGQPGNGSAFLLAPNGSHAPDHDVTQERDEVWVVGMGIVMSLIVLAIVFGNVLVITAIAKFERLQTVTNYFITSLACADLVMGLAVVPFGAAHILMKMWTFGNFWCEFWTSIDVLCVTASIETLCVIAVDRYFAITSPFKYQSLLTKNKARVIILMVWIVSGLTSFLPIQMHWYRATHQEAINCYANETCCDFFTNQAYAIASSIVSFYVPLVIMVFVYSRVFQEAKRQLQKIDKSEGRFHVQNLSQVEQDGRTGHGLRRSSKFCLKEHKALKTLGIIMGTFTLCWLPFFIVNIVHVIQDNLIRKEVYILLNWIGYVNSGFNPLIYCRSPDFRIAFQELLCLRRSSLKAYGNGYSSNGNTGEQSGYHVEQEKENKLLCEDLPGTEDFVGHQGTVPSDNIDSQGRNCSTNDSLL
Outline: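 Assay format: CHO-ADRB2 cells, 18-20hr seeding at 37C/5% CO2, then compound plus 1nM isoproterenol agonist mix for 0.5hr RT. Homogeneous time-resolved fluorescence cAMP detection after 1hr, expressed as 665/615 nm ratio.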

[18] = molecular target: D(2) dopamine receptor (Homo sapiens) (UniProt P14416); assay: Dopamine D2 receptor (DRD2) small molecule agonists, cell-based qHTS assay (AID 1963594); note: nearly all actives have a fitted effect of over 35% in size
Chain of D(2) dopamine receptor (Homo sapiens) (P14416 whole entry, looked up): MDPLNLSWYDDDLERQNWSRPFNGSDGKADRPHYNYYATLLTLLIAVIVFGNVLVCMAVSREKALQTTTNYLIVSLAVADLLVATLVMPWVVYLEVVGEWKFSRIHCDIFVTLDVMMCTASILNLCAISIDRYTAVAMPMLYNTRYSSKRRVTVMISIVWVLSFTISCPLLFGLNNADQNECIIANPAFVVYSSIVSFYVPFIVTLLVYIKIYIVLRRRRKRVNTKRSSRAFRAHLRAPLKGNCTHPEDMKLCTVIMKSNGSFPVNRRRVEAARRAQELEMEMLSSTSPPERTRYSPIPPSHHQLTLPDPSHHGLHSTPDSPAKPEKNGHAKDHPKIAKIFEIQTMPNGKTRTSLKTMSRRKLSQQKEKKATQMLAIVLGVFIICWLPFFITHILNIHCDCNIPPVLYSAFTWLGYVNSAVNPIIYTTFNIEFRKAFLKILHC
Outline: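 HEK293 cells stably expressing DRD2 were cultured 24 h at 37 C, then given Ro20-1724 (0.1 mM final) and compounds for 10 min at room temperature. NKH477 (200nM) was then added for 30 min. cAMP was read by HTRF.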

[19] = molecular target: D(2) dopamine receptor (Homo sapiens) (UniProt P14416); assay: Dopamine D2 receptor (DRD2) small molecule antagonists, cell-based qHTS assay (AID 1963595; active = well fitted inhibition curve with a large enough effect in the signal ratio in the repeat runs, with a control signal flat; the % refers to the signal ratio)
Outline: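 Cells were plated and grown for 24 h at 37 °C. Ro20-1724 (0.1 mM final) went in first, then compound for 10 min. NKH477 (200 nM) with quinpirole (12 nM) followed for 30 min at RT, then HTRF detection reagents for 1 h.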

[20] = molecular target: 5-hydroxytryptamine receptor 2A (Homo sapiens) (UniProt P28223); assay: 5-hydroxytryptamine receptor 2A (HTR2A) small molecule antagonists, cell-based qHTS assay (AID 1963586); note: nearly all actives have a fitted effect of over 45% in size
Outline: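 CHO cells stably expressing human HTR2A were plated for 18 h at 37 C, then loaded with calcium dye for 1 h. Compounds were preincubated 5 min at room temperature before DOI (4 nM solution) was added. Kinetic fluorescence was read for 3 min.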

Compound	Potency [1]	Potency [2]	Potency [3]	Potency [4]	Potency [5]	Potency [6]	Potency [7]	Potency [8]	Potency [9]	Potency [10]	Potency [11]	Potency [12]	Potency [13]	Potency [14]	Potency [15]	Potency [16]	Potency [17]	Potency [18]	Potency [19]	Potency [20]
C=C1CC[C@@]2(O)[C@H]3Cc4ccc(O)c5c4[C@@]2(CCN3CC2CC2)[C@H]1O5	inactive	inactive	inactive	inactive	inactive	inactive	inactive	inactive	inactive	inactive	inactive	inactive	inactive	inactive	inactive	inactive	–	–	–	–
CC(=NC#N)N(C)Cc1ccc(Cl)nc1	inactive	inactive	inactive	inactive	inactive	inactive	inactive	inactive	inactive	inactive	inactive	–	inactive	inactive	inactive	inactive	inactive	inactive	inactive	–
COC(C)(C)C	inactive	inactive	inactive	inactive	inactive	inactive	inactive	inactive	inactive	inactive	inactive	–	inactive	inactive	inactive	inactive	inactive	inactive	inactive	inactive
Cn1c(N)nc2c3cccnc3ccc21	inactive	inactive	inactive	inactive	inactive	inactive	inactive	inactive	inactive	inactive	inactive	–	inactive	–	inactive	–	inactive	inactive	inactive	inactive
Nc1cccc2ccccc12	inactive	inactive and 61.1 µM (active)	inactive	inactive	inactive	inactive	inactive	inactive	inactive	inactive	inactive	inactive	inactive	inactive	inactive	inactive	inactive	inactive	inactive	–
CC(C)(C)OOC(C)(C)C	inactive	inactive	inactive	inactive	inactive	inactive	inactive	inactive	inactive	inactive	inactive	–	inactive	inactive	inactive	–	inactive	inactive	inactive	inactive
Cc1cccc(C)c1N	inactive	inactive	inactive	inactive	inactive	inactive	inactive	inactive	inactive	inactive	inactive	inactive	inactive	inactive	inactive	inactive	inactive	inactive	–	–
